# Hits are enriched below; roughly 1.5% of the tested compounds scored in any of these assays.
# NSD2 inh: NSD2 histone methyltransferase inhibitors, primary screen, biochemical, AlphaScreen, single concentration, set 2; Histone-lysine N-methyltransferase NSD2 (Homo sapiens), O96028; NSD2 peptide methylation, 120 min; inhibition, % at 12.5 µM; actives 0.54% (n = 310,000); AID 743445, 2014; in the data active means inhibition above about 50%
# RAD52 anneal inh: RAD52 DNA annealing inhibitors, primary screen, biochemical, FRET, single point, set 2 | recombinant RAD52 DNA annealing, FRET fluorescence | inhibition, % at 18.7 µM | actives 0.46% (n = 360,000);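 active means every replicate showing at least 50% inhibition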
# miR-122 sensor: miR-122 Renilla sensor signal increase in Huh7, primary screen, miR-122 inhibitor project, cell-based, single point, plate reader; Huh7 miR-122 Renilla luciferase sensor, 48 h; neutral wells = 0, positive control = 100; activation (reporter increase), % at 12.5 µM; actives 0.3% (n = 340,000);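 active means mean replicate activation score at least 90 and every replicate individually at or above 90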;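 further: higher luciferase means less miR-122 activity so hits act as miR-122 inhibitors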
# Casp6 inh: human caspase-6 inhibitors, primary screen, biochemical, VEID-R110 fluorescence, single point, set 2; purified caspase-6, Z-VEID-R110 cleavage fluorescence; inhibition, % at 12.5 µM; actives 0.53% (n = 350,000); AID 686996, 2013;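 active means mean inhibition across replicates at least about 35%, with every replicate also reaching that limit, limit read from the data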;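 further: 0% = median of neutral control wells and 100% = no fluorescence left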
# Target sequence (P55212 24-179 limits assumed): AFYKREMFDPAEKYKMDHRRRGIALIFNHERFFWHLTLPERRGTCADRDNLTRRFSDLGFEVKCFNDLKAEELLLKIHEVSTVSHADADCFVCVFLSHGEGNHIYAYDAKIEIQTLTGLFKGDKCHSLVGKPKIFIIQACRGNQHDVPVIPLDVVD
# Target sequence (P55212 194-293 limits assumed): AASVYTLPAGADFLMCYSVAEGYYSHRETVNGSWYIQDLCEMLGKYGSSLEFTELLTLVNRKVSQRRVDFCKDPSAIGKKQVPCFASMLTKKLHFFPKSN
# MLL AF4-AF9 inh: inhibitors of AF4 peptide binding to AF9, primary screen, biochemical, AlphaScreen, biotin-AF4 peptide, FLAG-AF9, single point | actives 0.47% (n = 350,000) | Protein AF-9 (Homo sapiens), P42568 | inhibition, % at 10 µM | AID 651704, 2012;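 active means every replicate reaching a set inhibition limit, whatever the replicate mean, cut at about 25% in these data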;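 further: 0% = plate neutral control median and 100% = total signal loss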
# Numbers without * were called inactive; · = not tested or not shown; ! = a repeat was not active; [ ] = another dose, or the depositor's remark.
SMILES,NSD2 inh,RAD52 anneal inh,miR-122 sensor,Casp6 inh,MLL AF4-AF9 inh
O=c1nc2ccc(Cl)cn2c2ccc(S(=O)(=O)N3CCCCC3)cc12,-1.4,-27.2,·,91.6*,0.6
CCc1nnc(NS(=O)(=O)c2ccc(NC(=O)c3ccccc3)cc2)s1,7.2,-9.8,18.0,4.4,-1.8
COc1ccc(S(=O)(=O)Nc2ccc(S(=O)(=O)N3CCOCC3)cc2)cc1,12.1,·,159.8*,·,·
CC(C)(C)c1ccc(C(=O)NNc2cc(N3CCCCC3)nc(N3CCCCC3)n2)cc1,·,·,5.9,·,·
C[C@H]1C(C(=O)N(C)C2CCCCC2)=Cc2c(n(-c3ccc(F)cc3)c(=O)n2CCCOc2ccccc2)C=C1c1ccccc1,·,1.5,·,0.0,83.6*
O=C1Nc2cc(C(=O)NCCCN3CCCC3)ccc2S/C1=C/c1ccccc1F,14.8,25.9,-3.9,-39.5,13.4
O=C(C1CCC1)N1CC2(C1)[C@H](c1ccccc1)[C@@H](CO)N2Cc1cncnc1,·,-6.8,·,-3.0,-1.0
COc1cc(C(CCN2CCOCC2)c2c(OC)cc(OC)c3c2OC(=O)CC3c2ccc(N(C)C)cc2)cc(OC)c1OC (configuration not stated),·,-8.2,-1.0,-1.5,48.7*
CN1C(=O)c2cc(NC(=O)NCc3ccccc3)ccc2OC[C@@H]2O[C@H](CC(=O)NCC3CCCCC3)CC[C@@H]21,·,1.4,173.3*[16.7 µM],·,·
Cc1ccc(/C=C2/C(=O)ON=C2c2ccccc2)o1,10.0,-118.2,·,59.6*,6.6
CN(C)C(=O)[C@@]1(Cc2ccccc2)N=C(c2ccc(OCCCO)cc2)O[C@H]1c1ccccc1,·,-6.7,·,-2.9,4.8
CC1(C)N([O-])C(c2cccs2)=C[N+]1=O,-7.0,·,103.0*,·,·
Cc1ccc(S(=O)(=O)Nc2ccc3c(c2)C(=O)N([C@@H](C)CO)C[C@H](C)[C@H](CN(C)C)OCCCC[C@H](C)O3)cc1,·,·,1.6[16.7 µM],·,·
N#CC1c2ccccc2-c2ccccc2N1C(=O)c1ccccc1 (configuration not stated),-4.4,-7.8,98.2*,-2.4,3.0
C[C@@H](NC(=O)C[C@@H]1CC[C@@H](NC(=O)CN2CCOCC2)[C@@H](CO)O1)c1ccccc1,·,0.1,1.6[16.7 µM],62.8*,0.7
O=C(Cc1nnc(NC(=O)c2ccccc2)s1)N/N=C\c1ccc(O)c(O)c1,67.6*,-3.3,-1.9,3.7,-7.1
COc1ccccc1CN(C)C(=O)CN1CCN(CC(=O)Nc2ccccc2Cl)CC1,1.4,-15.6,-9.6,36.5*,1.1
CCCSc1ccc([C@@H]2[C@@H]3C(=O)N(CC)C(=O)[C@@H]3[C@]3(C(=O)OC)CCCCN23)cc1OC,·,-79.0,-3.1,3.3,3.7
COc1ccccc1N(CC(=O)N1CCCC1)S(=O)(=O)c1ccc(C)cc1,-20.3,-4.5,·,·,0.5
COc1ccccc1NC(=O)N1CC[C@H]2[C@@H]1c1cc(-c3ccccc3)ccc1N(C)[C@H]2CO,·,58.1*,-5.4[16.7 µM],-0.1,-0.8
C[C@@H]1CN([C@@H](C)CO)C(=O)c2cc(C#CCN(C)C)cnc2O[C@H]1CN(C)Cc1ccc(-c2ccccc2)cc1,·,10.3,-22.8[16.7 µM],-24.6,33.9*!
CC(C)(C)NS(=O)(=O)c1ccc(OCC(=O)Nc2ccc3c(c2)OCCO3)cc1,-7.8,·,111.8*,·,·
O=C(NCC[C@H]1CC[C@H](NC(=O)c2cccnc2)[C@H](CO)O1)Nc1ccc(F)cc1,·,50.3*,·,-0.1,22.0
COc1ccc(C)cc1S(=O)(=O)NC1CCCCC1C (configuration not stated),-3.3,·,132.5*,·,·
C[C@@H]1CN([C@@H](C)CO)C(=O)c2cc(NC(=O)Nc3ccccc3)ccc2O[C@@H](C)CCCCO[C@H]1CN(C)Cc1ccc2c(c1)OCO2,·,45.9,-6.9[16.7 µM],-0.7,10.6
SMILES,NSD2 inh,RAD52 anneal inh,miR-122 sensor,Casp6 inh,MLL AF4-AF9 inh
CCCN1[C@@H]2c3ccc(-c4ccccc4F)c(=O)n3C[C@@H]2[C@@H](CO)[C@@H]1C(=O)NC1CCC1,·,-2.6,1.6[16.7 µM],2.8,0.5
COc1ccccc1-c1ccc(C2[C@H]3CNC[C@@H]2N3Cc2cc(-c3ccccc3)on2)cc1 (some centres not stated),·,54.4*,·,1.4,0.5
CCCCCCCC/C=C\CCCCCCCC(=O)O,·,-11.5,0.5,7.3,-20.0
O=C(NCC[C@H]1CC[C@@H](NC(=O)c2cccnc2)[C@@H](CO)O1)Nc1ccc(F)cc1,·,13.8,·,-2.5,6.9
Fc1cccc(CN2[C@@H]3CNC[C@H]2C3c2ccc(-c3cccc(F)c3)cc2)c1 (some centres not stated),·,50.9*!,·,11.2,2.3
C[C@H]1CCCCO[C@@H](CN(C)Cc2ccncc2)[C@@H](C)CN([C@@H](C)CO)C(=O)c2cc(NS(C)(=O)=O)ccc2O1,·,-7.2,0.0[16.7 µM],-0.6,0.0
COC(=O)C1=COC(OC2OC(CO)C(O)C(O)C2O)C2C(C)CC(=O)C12 (configuration not stated),·,-10.1,0.6,35.2*,3.0
CN(C)CCNCCCNc1c2ccccc2nc2cccc([N+](=O)[O-])c12,23.3,81.5*,1.3,-146.8,17.3
O=C(COc1ccc(-c2ccccc2)cc1)N1CCN(S(=O)(=O)Cc2ccccc2)CC1,-3.0,·,99.2*,·,·
COc1cc(O)c2c(c1)OC(c1ccc(O)cc1)CC2=O (configuration not stated),·,1.9,3.8,4.5,-4.3
O=C1C(NS(=O)(=O)c2ccccc2)=C(N2CCN(c3ccc(F)cc3)CC2)C(=O)c2ccccc21,33.0,-5.2,22.0,7.2,64.3*
O=C(NCc1ccccc1Cl)NCc1ccccc1Cl,-3.8,-6.3,-2.3,0.9,31.8*
COc1ccccc1NC(=O)N1CC[C@@H]2[C@H]1c1cc(-c3ccccc3)ccc1N(C)[C@@H]2CO,·,51.9*,-3.4[16.7 µM],0.3,-0.4
Cc1noc(C)c1S(=O)(=O)Nc1ccc2c(c1)C(=O)N([C@H](C)CO)C[C@@H](C)[C@@H](CN(C)S(=O)(=O)c1ccc(F)cc1)OCCCC[C@H](C)O2,·,60.3*,5.1[16.7 µM],1.3,-0.9
CCOC(=O)c1cc(S(=O)(=O)NCCc2ccccc2)cn1C,1.8,-9.3,113.9*,2.8,-2.8
Cc1cc(C)c(C#N)c(SCc2ccccc2)n1,-1.2,·,15.3,·,·
COc1ccc(CN(C)C[C@@H]2Oc3ccc(NC(=O)CCC(F)(F)F)cc3C(=O)N([C@@H](C)CO)C[C@H]2C)cc1,·,-1.8,-4.1[16.7 µM],-0.6,-0.3
CC(C)CC#Cc1cnc2c(c1)C(=O)N([C@@H](C)CO)C[C@@H](C)[C@@H](CN(C)C(=O)CN1CCOCC1)O2,·,-0.4,8.2[16.7 µM],-2.1,-4.9
C[C@@H]1CN([C@@H](C)CO)C(=O)c2cc(NC(=O)Nc3cccc4ccccc34)ccc2O[C@@H](C)CCCCO[C@@H]1CN(C)C(=O)Nc1ccccc1,·,-14.1,-2.8[16.7 µM],0.6,-2.7
C[C@H](CO)N1C[C@H](C)[C@H](CN(C)S(=O)(=O)c2ccsc2)OCc2ccccc2-c2ccccc2C1=O,·,3.8,·,-0.6,3.2
Fc1cccc(Nc2nc(-c3ccncc3)nc3ccccc23)c1,-1.0,-9.8,-1.1,53.0*,-7.5

# Compound activity: PubChem BioAssay, Broad Institute
